In test [1] the test system is Zika virus NS2B-NS3 protease (unlinked complex). The experiment in a line: Primary screen GU Rhodamine qHTS for Zika virus inhibitors: Unlinked NS2B-NS3 protease assay (AID 1347159). Also: nearly all actives have a fitted effect of over 60% in size. As to conditions: Recombinant ZIKV NS2B-NS3 protease, Rhodamine110 substrate fluorescence; series mostly up to 107 µM. Put shortly:
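In dose–response format, inhibition of unlinked protease (25 nM) was measured with 1.5 microM bis-peptide Rhodamine110 substrate. Aprotinin served as the intraplate control.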
(In general: In qHTS, concentration-response curves come from the screen itself.)

For test [2], the system named is Zika virus NS2B-NS3 protease (linked construct). The experiment in a line: Primary screen NINDS Rhodamine qHTS for Zika virus inhibitors (AID 1347160). Also: nearly all actives have a fitted effect of over 55% in size. As to conditions: purified NS2B-NS3 protease, Rhodamine110 substrate fluorescence; series mostly up to 57.1 µM. Summed up: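 Each compound, titrated, sat 15 min with 25 nM linked protease before 1.5 microM Rhodamine110 substrate went in. Fluorescence gain over the next 15 min, in pH 8.0 Tris with Tween 20, gave Hill-fitted curves.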

Results filed as inconclusive are left out. Unmarked numbers belong to inactive results. Active and inactive are the calls of the source. Calls follow the shape of the dose curve; as a rule, active = well fitted inhibition curve with a large enough effect; inconclusive = small, poorly fitted or top-dose-only effect; inactive = no such curve, though single readings can be large or run the other way.

Drawing on PubChem BioAssay (NCATS), this text covers Potency and activity change, negative = inhibition for 3 compounds.
% is scaled to controls: 0 for no effect and ±100 for the full control effect.

With `Cc1nc(NC(=O)N2CCCC2C(N)=O)sc1-c1csc(C(C)(C)C)n1` (stereo unspecified), the Potency result in test [1] and in test [2] was “inactive” throughout.
`CC(=O)O[C@@H]1[C@H](O)[C@@H](O[C@@H]2O[C@@H](C)[C@H](O[C@@H]3OC[C@@H](O)[C@H](O[C@@H]4OC[C@@H](O)[C@H](O)[C@H]4O)[C@H]3O)[C@@H](O[C@@H]3O[C@H](CO)[C@@H](O)[C@H](O)[C@H]3O)[C@H]2O)[C@H](OC(=O)[C@]23CCC(C)(C)C[C@H]2C2=CCC4[C@@]5(C)CC[C@H](O[C@@H]6O[C@H](C(=O)O)[C@@H](O)[C@H](O[C@@H]7OC[C@@H](O)[C@H](O)[C@H]7O)[C@H]6O[C@@H]6O[C@H](CO)[C@H](O)[C@H](O)[C@H]6O)[C@@](C)(C=O)C5CC[C@@]4(C)[C@]2(C)CC3)O[C@@H]1C` (stereo partly specified): the activity change, negative = inhibition in test [1] is -1.88% [at 19.1 µM]; in test [2] it was 7.65% [at 10.7 µM].
As to `CC(=O)OC1CC2(C)C3=CCC4(C)C5C(O)C(O)C(C(C)C)C5(C)CCC4(C)C3CCC2C(C)(C)C1OC1OC(CO)C(O)C(O)C1O` (stereo unspecified), the Potency entry in test [1] and in test [2] was “inactive” in each case.
